Screening results as filed in PubChem.
Rows were chosen to be rich in hits. Some 1.1% of all compounds tested hit in one or more screens of this group.
PrP UTR inh = suppresses PrP 5' UTR mRNA reporter expression. cell-based PrP 5' UTR mRNA reporter, plate reader. inhibition, % (concentration not given with the values). 340,000 tested, 0.35% active. AID 488862; in the data active means inhibition above about 52%; further: 0 = median of the neutral control wells
Y pestis TopoI = Y. pestis Topo-I inhibition via cleavage products; Y. pestis Topo-I cleavage product accumulation, plate reader; activity, % at 10 µM; 360,000 tested, 0.064% active; in the data active means activity above about 50%, passing the limit was not always enough
Mtb BioA inh = blocks M. tuberculosis BioA enzyme activity; purified M. tuberculosis BioA enzyme, plate reader; inhibition, % at 9.99 µM; 360,000 tested, 0.096% active; AID 602481; in the data active means inhibition above about 40%
FadD28 FP inh = M. tuberculosis FadD28 bisubstrate binding inhibition; 360,000 tested, 0.22% active; AID 588549; inhibition, % at 12.5 µM; FadD28 bisubstrate probe binding, fluorescence polarization; in the data active means inhibition above about 8.5%, passing the limit was not always enough
PfHsp40 rescue = restores yeast growth despite PfHsp40 toxicity | S. cerevisiae expressing PfHsp40, growth rescue, ATP luminescence | growth rescue, % at 12.5 µM | 340,000 tested, 0.68% active | AID 504582; in the data active means growth rescue above about 28%, passing the limit was not always enough;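 further: yeast W303a lacking pdr1 and pdr3 grown in galactose medium; growth measured after three days at 30 °C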
The depositor's hits bear a star; ? = inconclusive; . = no result given; ! = a repeat was not active.

SMILES | PrP UTR inh | Y pestis TopoI | Mtb BioA inh | FadD28 FP inh | PfHsp40 rescue
COc1ccc(-c2cn(CC[C@@H]3CC[C@H](NC(=O)Cc4ccccn4)[C@@H](CO)O3)nn2)cc1 | . | . | -4 | . | .
CCc1c(C2(O)CCCCC2)[nH]c2ccc(C(F)(F)F)cc12 | -28 | -18 | 5 | -6 | 351*
Cc1ccc(/C=N/c2sc3c(c2C#N)CCC3)s1 | -83 | -7 | 0 | 1 | 43*
COc1ccc2cnn(CCOc3cc(C)ccc3C(C)C)c(=O)c2c1OC | -7 | 20 | . | -3 | 320*
Cc1nc2ccc(C(=O)NCc3ccc4c(c3)OCO4)cc2s1 | -10 | -10 | . | 1 | 589*
CS(=O)(=O)N(CCC(=O)O)Cc1ccccc1 | -9 | 0 | 2 | -1 | 77*
CCCCCCC(=O)Oc1cccc(N2C(=O)C3CCCCC3C2=O)c1 (configuration not stated) | -22 | 45 | . | -1 | 2
CCN(CC)c1ccc(/C=C(\C#N)C(=O)c2ccc(Br)cc2)cc1 | -19 | 26 | . | 28* | 0
O=C(C[C@@H]1C=C[C@@H](NC(=O)Nc2cc(F)ccc2F)[C@H](CO)O1)Nc1ccc(-c2ccccc2)cc1 | . | . | -1 | . | .
C[C@H]1CN([C@@H](C)CO)S(=O)(=O)c2ccc(C#CC3CC3)cc2O[C@H]1CN(C)C(=O)c1ccccc1 | . | . | 1 | . | .
CCCCCCC(C)(C)c1ccc([C@@H]2C[C@H](O)CC[C@H]2CCCO)c(O)c1 | -21 | 25 | 0 | -9 | 68*
CN1c2ccc(-c3ccc(F)cc3)cc2[C@@H]2[C@@H](CCN2S(=O)(=O)c2cccc(F)c2)[C@H]1CO | . | . | -1 | . | .
CNC[C@H]1Oc2cc(C#Cc3cccc(OC)c3)ccc2S(=O)(=O)N([C@H](C)CO)C[C@@H]1C | . | . | 1 | . | .
CCOC(=O)Cn1cc(C(=O)c2ccco2)c2ccccc21 | -26 | -9 | 4 | 15* | -1
COc1ccc(C(=O)NCCc2ccc(Cl)cc2)cc1S(=O)(=O)N1CCCCC1C (configuration not stated) | -5 | 33 | 0 | 7 | 2
Cc1ccc(S(=O)(=O)NC23CC4CC(CC(C4)C2)C3)cc1 | 12 | 20 | -1 | -3 | 107*
N#C[C@@H]1[C@H](c2ccc(C#CC3CCCCC3)cc2)[C@@H](CO)N1C(=O)Cc1ccccn1 | . | . | 0 | . | .
[O-]C(=C(C(=S)Nc1cccc2ccccc12)[n+]1ccccc1)c1ccc2c(c1)OCCO2 | -12 | -10 | . | -2 | 35*
CC(C)OC(=O)N(C)C[C@H]1OCc2ccccc2-c2ccccc2C(=O)N([C@H](C)CO)C[C@@H]1C | . | . | -3 | . | .
C[C@@H]1CN([C@H](C)CO)S(=O)(=O)c2ccc(C#CCN(C)C)cc2O[C@@H]1CN(C)Cc1cccnc1 | . | . | -2 | . | .
COc1cccc(C2CC(c3ccc(C)cc3)Nc3nc(N)nn32)c1 (configuration not stated) | -2 | -10 | -4 | 0 | 0
COc1ccc2[nH]c(=O)c(CN(Cc3cccnc3)C(=O)Nc3ccccc3)cc2c1 | -8 | 10 | 2 | -4 | 288*
Cc1nc(-c2ccccn2)nc(N(C)c2ccccc2)c1Cl | -15 | 15 | 3 | 0 | 180*
C#CCOCCOCCOCCNc1nc(N2CCN(C(=O)CCCCCCCCCCNC(=O)[C@@H](CCSC)n3cc(CCO)nn3)CC2)nc(N2CCN(C(=O)CCCCCCCCCCNC(=O)[C@H]([C@@H](C)CC)n3cc(CCCCN=C(N)N)nn3)CC2)n1 | -1 | 20 | 1 | 11* | ?
C=CCc1ccc(OCC(O)CN2CCCCC2)c(OC)c1 (configuration not stated) | -23 | -8 | -2 | -3 | 0
SMILES | PrP UTR inh | Y pestis TopoI | Mtb BioA inh | FadD28 FP inh | PfHsp40 rescue
COc1cc(/C=C2\SC(=S)N(NC(=O)c3cccc(O)c3)C2=O)ccc1O | -13 | -14 | 0 | 13* | 0
CC(C)(C)OC(=O)NCC(=O)Oc1cc2oc(=O)cc(-c3ccccc3)c2cc1Cl | -6 | 1 | . | -2 | 23
O=C(CSc1nnc(-c2ccccc2)n1-c1ccc(Cl)cc1)N/N=C/c1ccco1 | -14 | -5 | -1 | 0 | 1
O=S(=O)(c1ccc(S(=O)(=O)N(Cc2ccccc2)Cc2ccco2)cc1)N1CCCC1 | -4 | 3 | -1 | -1 | 0
CC(C)NC(=O)Nc1ccc2c(c1)C(=O)N([C@@H](C)CO)C[C@H](C)[C@@H](CN(C)CC1CCCCC1)OCCCC[C@@H](C)O2 | . | . | 2 | . | .
C[C@H]1O[C@@H](n2cc(F)c(=O)[nH]c2=O)[C@H](O)[C@@H]1O | -9 | 1 | 0 | -3 | -1
CC(C)(C)c1nnc(N/N=C/c2ccccc2O)n(N)c1=O | 30 | 2 | -1 | 0 | 71*
CC1(C)c2ccccc2-n2c1cc1oc(=O)cc(O)c1c2=O | -6 | 6 | 0 | -2 | 60*
COc1ccc(NC(=O)N(C)C[C@@H]2Oc3ccc(NC(=O)Nc4c(C)noc4C)cc3CC(=O)N([C@H](C)CO)C[C@H]2C)cc1 | . | . | 6 | . | .
CCCCn1c(-c2ccsc2)nc2c1c(=O)[nH]c(=O)n2CCC | -3 | 0 | 1 | -1 | 0
Clc1c(Cl)c(Cl)c2n[nH]nc2c1Cl | -28 | 3 | . | -18 | 59*
CCCc1cc(C(=O)NNC(=S)NCC2CCCO2)cs1 (configuration not stated) | -13 | -1 | 0 | -1 | 69*
NC(=S)N=Nc1c(O)cc(O)c2[nH]c(=O)ccc12 | -28 | -17 | . | 30* | 0
COc1cc(C2c3cc4c(cc3CC3COC(=O)C32)OCO4)cc(OC)c1OC (configuration not stated) | 55 | 7 | 2 | 0 | 1
CCOC(=O)c1cc2c(=Cc3ccc(N(C)C)cc3)c3ccccc3n2[n+]1C | 0 | -41 | . | -1 | 284*
CCCn1c(N2CCC(Cc3ccccc3)CC2)nc2c1c(=O)[nH]c(=O)n2C | -9 | 52* | 3 | -1 | 7
O=C(C[C@H]1CC[C@@H](NC(=O)CCN2CCCCC2)[C@@H](CO)O1)NCc1ccc(Cl)c(Cl)c1 | . | . | 3 | . | .
Cc1ccc(-c2nc3ccccc3c(=O)n2O)cc1 | -20 | 4 | -1 | 1 | 132*
CC(C)C(=O)NNS(=O)(=O)c1ccccc1[N+](=O)[O-] | -14 | -8 | 2 | -1 | 55*
Cc1nc2ncccn2c1-c1csc(Nc2ccc(O)cc2)n1 | -5 | -13 | . | 1 | 0
O=C(CSc1ccc(-c2ccccn2)nn1)c1ccc(F)cc1 | -27 | 9 | 0 | -4 | 6
C[C@H]1CN([C@@H](C)CO)C(=O)c2cccc(NC(=O)Nc3ccc4c(c3)OCO4)c2O[C@@H]1CN(C)Cc1ccncc1 | . | . | 0 | . | .
O=C1C=CC(=O)N1c1ccc(Nc2ccccc2)cc1 | -9 | -3 | -1 | -1 | 236*
CCOC(=O)C1(CCc2ccccc2)CCN(C(=O)C2=C(C)OCCO2)CC1 | -38 | 23 | . | -1 | -1
C[C@@]12CCC=C[C@H]1[C@H](c1ccc3ccccc3c1Br)N(Cc1ccccc1)C2=O | -10 | 39 | -1 | -1 | 65*
C[C@H]1CCCCO[C@@H](CN(C)Cc2ccccc2)[C@@H](C)CN([C@@H](C)CO)C(=O)c2cc(NS(C)(=O)=O)ccc2O1 | . | . | -3 | . | .
